# Source: ChEMBL document CHEMBL3988442, “University of Dundee, Small-Polar-MMV Screening Library” (2021)
# Experiments:
# [1] = target: T1, Aspartate--tRNA(Asp/Asn) ligase (Mycobacterium tuberculosis (strain ATCC 25618 / H37Rv)) (UniProt P9WFW3); assay: Assay for Asp RNA synthetase-1 from Mycobacterium tuberculosis; format: functional; design: scale not given: direction of the effect not stated beside the values; details: 30 µM; also: in the data most compounds retested in dose-response had high values
# T1 sequence (whole entry): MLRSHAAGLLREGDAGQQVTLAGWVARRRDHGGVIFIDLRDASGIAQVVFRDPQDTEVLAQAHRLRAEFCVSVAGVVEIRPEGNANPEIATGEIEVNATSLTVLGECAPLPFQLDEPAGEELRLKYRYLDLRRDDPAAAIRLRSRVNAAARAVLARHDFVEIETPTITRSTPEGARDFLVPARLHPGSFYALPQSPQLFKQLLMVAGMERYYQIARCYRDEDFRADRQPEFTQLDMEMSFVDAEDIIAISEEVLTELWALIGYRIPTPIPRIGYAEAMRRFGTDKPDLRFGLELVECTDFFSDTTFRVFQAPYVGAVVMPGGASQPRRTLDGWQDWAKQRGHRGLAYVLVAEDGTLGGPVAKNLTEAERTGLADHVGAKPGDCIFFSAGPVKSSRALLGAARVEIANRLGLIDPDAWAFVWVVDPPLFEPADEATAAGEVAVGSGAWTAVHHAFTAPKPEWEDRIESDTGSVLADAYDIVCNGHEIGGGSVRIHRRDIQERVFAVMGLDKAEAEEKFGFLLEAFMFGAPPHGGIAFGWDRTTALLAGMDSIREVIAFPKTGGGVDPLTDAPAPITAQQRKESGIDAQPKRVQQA
# [2] = target: Shiga toxin 2 (Escherichia coli O157:H7) (UniProt P09385+P09386); assay: E. coli 0.157:H7 Shiga Toxin SOP - stx2 screening assay; format: functional; design: scale not given: direction of the effect not stated beside the values; details: 30 µM
SMILES,Percent Effect [1],Percent Effect [2]
CC(C)c1nc(CN2CCCN(Cc3nnc(C4CC4)o3)CC2)no1,-3.22%,-24.4%
O=C(c1ccccn1)N1CCCC(c2nccn2Cc2ccncc2)C1 (stereo not given),6.99%,4.41%
Cc1cc(CN2CCC(CNC(=O)c3ccc(O)c(Cl)c3)C2)[nH]n1 (stereo not given),3.15%,-15.7%
COc1ccc(CS(=O)(=O)CC(=O)NCC2CC2)cc1F,3.98%,-12.5%
CC(NC(=O)N(C)Cc1ccsc1)c1ccc2c(c1)CCC(=O)N2 (stereo not given),-2.72%,29%
COC(=O)c1cccc(NS(=O)(=O)c2cnc(NC(C)=O)s2)c1,-3.37%,-26.3%
O=c1cc(CN2CCCC(CCc3c(F)cccc3F)C2)[nH]c(=O)[nH]1 (stereo not given),3.07%,-12.7%
COCC1COCCC12CCN(C(=O)CCOc1ccccc1)CC2 (stereo not given),1.23%,0.928%
CC(C)c1nn(C)c(N(C)C)c1CNCCC(=O)N(C)C,-4.3%,10.1%
CN(C)C(C(=O)N1CCC(N2CCSCC2)CC1)c1ccccc1F (stereo not given),-8.47%,-3.63%
Cc1cn2c(n1)CCC(NC(=O)CCn1cncn1)C2 (stereo not given),-0.674%,21.7%
CCn1ccnc1CN1CCCN(C(=O)c2cccc(C#N)c2)CC1,0.189%,-8.53%
Cc1[nH]ncc1C(=O)N1CCCC(n2cncn2)C1 (stereo not given),1.7%,22.7%
COc1ccc(CN2C[C@H](OCC3CCOCC3)[C@H]3COC[C@H]32)cc1,-1.6%,1.49%
CCC1CCCN(C(=O)Cc2csc(-c3ncccn3)n2)C1 (stereo not given),0.456%,-14.8%
CC(C)(C)N1CCCN(C(=O)c2csc(S(N)(=O)=O)c2)CC1,-2.95%,-17.3%
CCNc1cc2c(nn1)CCN(C(=O)c1cc3nc(C)ccc3o1)C2,-4.95%,-51.6%
CCc1nc(C2CCCN2C(=O)C2=COCC2)no1 (stereo not given),-0.485%,-3.44%
COc1ccc(CN2CCC3(CC2)CCN(c2ncccn2)CC3)cc1,2.89%,-0.95%
CCN1CCN(c2ncc(-c3cc(C)no3)c(-c3ccc(C)s3)n2)CC1,2.72%,2.82%
O=C(c1ccnnc1)N1C[C@@H](OCC2CCOCC2)[C@H]2OCCC[C@H]21,-5.57%,-14.6%
OCC1CCCN1c1cc(N2CCN(c3ccccn3)CC2)ncn1 (stereo not given),-3.49%,32.6%
COc1cccc(-c2noc(C3CCN(Cc4cccs4)C3)n2)c1 (stereo not given),-0.868%,-30%
c1cnnc(N2CCCC(NCc3ccc(-n4ccnc4)cc3)C2)c1 (stereo not given),-2.02%,10.2%
CN(Cc1ncc[nH]1)CC(c1cccs1)N1CCOCC1 (stereo not given),-3.41%,4.34%
